These results are taken from PubChem BioAssay (Tox21).

Inconclusive results are not listed. Active and inactive are the calls of the source. Calls follow the shape of the dose curve; as a rule, active = well fitted activation curve with a large enough effect in the repeat runs; inconclusive = weak or mixed curves; inactive = no such curve, though single readings can be large or run the other way.
% is scaled to controls: 0 for no effect and ±100 for the full control effect.

Aryl hydrocarbon receptor (Homo sapiens), sequence (P35869 whole entry, looked up): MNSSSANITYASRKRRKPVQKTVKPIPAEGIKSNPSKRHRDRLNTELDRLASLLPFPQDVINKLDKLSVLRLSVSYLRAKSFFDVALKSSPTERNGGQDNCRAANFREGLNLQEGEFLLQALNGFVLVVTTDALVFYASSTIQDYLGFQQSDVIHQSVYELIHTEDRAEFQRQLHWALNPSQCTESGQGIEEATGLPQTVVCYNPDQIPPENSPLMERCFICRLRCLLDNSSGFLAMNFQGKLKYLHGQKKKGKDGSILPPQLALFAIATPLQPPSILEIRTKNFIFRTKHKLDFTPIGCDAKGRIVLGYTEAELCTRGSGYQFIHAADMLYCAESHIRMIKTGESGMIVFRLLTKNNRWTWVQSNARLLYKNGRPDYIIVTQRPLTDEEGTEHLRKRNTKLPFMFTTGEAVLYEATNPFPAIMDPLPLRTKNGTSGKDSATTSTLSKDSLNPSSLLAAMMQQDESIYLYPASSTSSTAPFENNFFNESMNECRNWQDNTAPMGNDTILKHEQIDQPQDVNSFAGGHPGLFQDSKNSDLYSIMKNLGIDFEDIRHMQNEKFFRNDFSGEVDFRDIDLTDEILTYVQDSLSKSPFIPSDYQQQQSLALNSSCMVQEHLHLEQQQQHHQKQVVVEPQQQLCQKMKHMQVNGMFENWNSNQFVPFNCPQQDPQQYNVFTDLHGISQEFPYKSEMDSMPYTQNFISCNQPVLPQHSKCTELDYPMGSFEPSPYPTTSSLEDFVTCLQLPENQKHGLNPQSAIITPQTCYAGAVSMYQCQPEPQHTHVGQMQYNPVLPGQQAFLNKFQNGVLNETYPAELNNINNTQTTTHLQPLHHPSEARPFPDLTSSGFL

This assay addresses Aryl hydrocarbon receptor (Homo sapiens) (UniProt P35869). Kind of assay: qHTS assay to identify small molecule that activate the aryl hydrocarbon receptor (AhR) signaling pathway (AID 743085).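 Also: HG2L7.5c1 human HepG2 liver cells with stably integrated DRE-driven firefly reporter; nearly all actives have a fitted effect of over 15% in size.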 The note with it: HepG2 AhR-luc (HG2L7.5c1), luciferase, 24 h; series mostly up to 70.3 µM; activation: at the top concentration. The source says: U.S. Tox21 Program National Center for Advancing Translational Sciences [NCATS] NIH Chemical Genomics Center [NCGC] U.S. Environmental Protection Agency [EPA] National Institutes of Environmental Health Sciences [NIEHS] National Toxicology Program [NTP] U.S. Food and Drug Administration [FDA] Tox21 Assay overview: The Aryl hydrocarbon Receptor (AhR), a member of the family of basic helix-loop-helix transcription factors, is crucial to adaptive responses to environmental changes. AhR mediates cellular responses to environmental pollutants such as aromatic hydrocarbons through induction of phase I and II enzymes but also interacts with other nuclear receptor signaling pathways. A cell based HepG2-AhR-luc assay (HG2L7.5c1 cell line, developed by Dr. Michael S. Denison, University of California at Davis, was used to assess the activation of AhR. HepG2 (human hepatocellular carcinoma) cells were stably transfected with an Ah receptor-responsive firefly luciferase reporter gene plasmid containing 20 dioxin responsive elements and luciferase reporter gene. Increased luciferase activity can be used to identify the compounds that induce AhR activation.
Tox21 Assay Protocol Summary: 4000 cells in 5 uL/well were dispensed into white wall/solid bottom 1536-well plates using a Multidrop Combi (Thermo Fisher Scientific Inc., Waltham, MA) dispenser. After the assay plates were incubated at 37C for 5 h, 23 nL of compound or DMSO vehicle was transferred to the assay plates by a pintool station (Kalypsys, San Diego, CA). The plates were incubated at 37C for 24 hr. After 1 ul/well of CellTiter-Fluor reagent (Promega, Madison, WI) was added into the assay plates using a Flying Reagent Dispenser (FRD) (Aurora Discovery, CA), the assay plates were incubated at 37C for 30 min. The fluorescence intensity in the plates was measured using a ViewLux plate reader (PerkinElmer, Shelton, CT), followed by the addition of 4 uL of ONE-Glo Luciferase Assay reagent (Promega) using an FRD (Aurora Discovery). After the assay plates were incubated at room temperature for 30 min, luminescence intensity was measured using a ViewLux plate reader (Perkin Elmer).
Take `Clc1ccc([C@@H]2C[C@H]3CC[C@@H]2N3)cn1`: the “activation” value was -2.01% (inactive).
With `CN1CCC(N(Cc2cccs2)c2ccccc2)CC1`, the “activation” value is -1.65% (inactive).
To `C1CCc2nnnn2CC1` belongs -1.26% (inactive); to `C#C[C@]1(OC(=O)CCCCCC)CC[C@H]2[C@@H]3CCC4=CC(=O)CC[C@@H]4[C@H]3CC[C@@]21C`, -2.09% (inactive).
Then `CNC(C)[C@@H]1CC[C@@H](N)[C@@H](O[C@H]2[C@H](O)[C@@H](O[C@H]3OC[C@](C)(O)[C@H](NC)[C@H]3O)[C@H](N)C[C@@H]2N)O1` (stereo not given in full), with 3.23% [at 32.5 µM] (inactive); and `CC(=O)CC(C)C`, with -0.356% (inactive); and `Cc1ccc2c(c1)[C@]13CCCC[C@@H]1[C@H](C2)N(C)CC3`, with -1.99% (inactive).
To `O=[N+]([O-])O[C@@H]1CO[C@H]2[C@@H]1OC[C@@H]2O` belongs -4.23% (inactive); to `Brc1cc(Br)c(Oc2cc(Br)c(Br)cc2Br)cc1Br`, -8.48% (inactive).
Consider `CN1C2CCC1CC(OC(c1ccccc1)c1ccc(Cl)cc1)C2` (stereo not given), for which the “activation” value was -13.5% (inactive).
Then `C[C@]12CC[C@H]3[C@@H](CCC4=CC(=O)CC[C@@]43C)[C@@H]1CC[C@@H]2OC(=O)CCc1ccccc1`, with -3.58% (inactive); and `CC[C@@]1([C@@H]2O[C@@H]([C@H]3O[C@@](O)(CO)[C@H](C)C[C@@H]3C)C[C@@H]2C)CC[C@H]([C@]2(C)CC[C@]3(C[C@H](O)[C@@H](C)[C@@H]([C@@H](C)[C@@H](OC)[C@H](C)C(=O)O)O3)O2)O1` (stereo in doubt), with -2.81% (inactive); and `C[N+]12CCC(CC1)C(OC(=O)C(O)(c1ccccc1)c1ccccc1)C2` (stereo not given), with -0.614% [at 32.5 µM] (inactive).
Then `CC[C@@H](O)C(C[C@@H](C)N(C)C)(c1ccccc1)c1ccccc1`, with -3.35% [at 95 µM] (inactive); and `Cc1cc(C(C#N)c2ccc(Cl)cc2)c(Cl)cc1NC(=O)c1cc(I)cc(I)c1O` (stereo not given), with 6.25% (inactive).
Then `CCC(=O)O[C@H]1[C@@H](N2CCCCC2)C[C@H]2[C@@H]3CC[C@H]4C[C@H](OC(C)=O)[C@@H](N5CCCCC5)C[C@]4(C)[C@H]3CC[C@@]21C`, with -0.314% (inactive); and `Cc1cc(C)c(N)cc1C`, with 7.27% (inactive); and `C[C@@H]1O[C@@H]1P(=O)(O)O`, with -0.667% (inactive).
In the case of `COc1cc(C[C@H](C)N)c(OC)cc1Br`, the “activation” value was -1.88% [at 95 µM] (inactive).
Then `CC(C)(c1cc(Br)c(OCCO)c(Br)c1)c1cc(Br)c(OCCO)c(Br)c1`, with -0.804% (inactive).
